Sampled rows, rich in hits. Any-hit rate of the full collection: about 12%.
Sfp inh = Sfp phosphopantetheinyl transferase inhibition. Q9F4F7. Biochemical Sfp PPTase activity, qHTS. Potency, µM, most hits filed as inhibitors. 3.5% of 310,000 active. AID 1490;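 further: the enzyme is Sfp with the accession as filed and its product quenches rhodamine fluorescence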
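After 15 min at room temperature with compound, 15 nM Sfp received 5 uM rhodamine-CoA plus 12.5 uM BHQ-2-ybbR (50 mM Hepes pH 7.6, 10 mM MgCl2). Rate came from the fluorescence difference over 30 min, ex 525/em 598 nm.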
BAZ2B inh = BAZ2B (human) inhibition; Q9UIF8; AlphaScreen BAZ2B-H3K14Ac peptide displacement; Potency, µM (top dose mostly 114 µM), usual class: inhibitors; 4.4% of 360,000 active; AID 504333; further: nearly all actives have a fitted effect of over 60% in size
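BAZ2B 50 nM plus b-H3(5-23)K14Ac 50 nM, PBS pH 7.4/0.01% Tween-20, 30 min RT; compound added (max 110 uM), 30 min RT; streptavidin donor/Ni-chelate acceptor beads 10 ug/mL final, 20 min dark; AlphaScreen read.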
G9a inh = inhibitors of human histone lysine methyltransferase G9a; Q96KQ7; G9a H3K9 monomethylation, AlphaScreen, 2 h; Potency, µM (doses to about 102 µM), actives largely listed as inhibitors; 8.8% of 350,000 active; AID 504332; further: nearly all actives have a fitted effect of over 75% in size
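Step 1: enzyme (final 20 nM) with compound, 15 min RT. Step 2: substrate peptide 500 nM and SAM 20 uM, 2 h RT. Step 3: anti-H3K9me1 antibody and AlphaScreen beads, 10 min, then plate read.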
JMJD2A Tudor inh = inhibitors of human JMJD2A Tudor domain; O75164; 4.4% of 390,000 active; AlphaScreen JMJD2A-Tudor / H3K4me3 peptide binding; Potency, µM (top dose mostly 114 µM), usual class: inhibitors; AID 504339; further: nearly all actives have a fitted effect of over 50% in size
Target sequence (O75164 whole entry, looked up, the tested form may be a part): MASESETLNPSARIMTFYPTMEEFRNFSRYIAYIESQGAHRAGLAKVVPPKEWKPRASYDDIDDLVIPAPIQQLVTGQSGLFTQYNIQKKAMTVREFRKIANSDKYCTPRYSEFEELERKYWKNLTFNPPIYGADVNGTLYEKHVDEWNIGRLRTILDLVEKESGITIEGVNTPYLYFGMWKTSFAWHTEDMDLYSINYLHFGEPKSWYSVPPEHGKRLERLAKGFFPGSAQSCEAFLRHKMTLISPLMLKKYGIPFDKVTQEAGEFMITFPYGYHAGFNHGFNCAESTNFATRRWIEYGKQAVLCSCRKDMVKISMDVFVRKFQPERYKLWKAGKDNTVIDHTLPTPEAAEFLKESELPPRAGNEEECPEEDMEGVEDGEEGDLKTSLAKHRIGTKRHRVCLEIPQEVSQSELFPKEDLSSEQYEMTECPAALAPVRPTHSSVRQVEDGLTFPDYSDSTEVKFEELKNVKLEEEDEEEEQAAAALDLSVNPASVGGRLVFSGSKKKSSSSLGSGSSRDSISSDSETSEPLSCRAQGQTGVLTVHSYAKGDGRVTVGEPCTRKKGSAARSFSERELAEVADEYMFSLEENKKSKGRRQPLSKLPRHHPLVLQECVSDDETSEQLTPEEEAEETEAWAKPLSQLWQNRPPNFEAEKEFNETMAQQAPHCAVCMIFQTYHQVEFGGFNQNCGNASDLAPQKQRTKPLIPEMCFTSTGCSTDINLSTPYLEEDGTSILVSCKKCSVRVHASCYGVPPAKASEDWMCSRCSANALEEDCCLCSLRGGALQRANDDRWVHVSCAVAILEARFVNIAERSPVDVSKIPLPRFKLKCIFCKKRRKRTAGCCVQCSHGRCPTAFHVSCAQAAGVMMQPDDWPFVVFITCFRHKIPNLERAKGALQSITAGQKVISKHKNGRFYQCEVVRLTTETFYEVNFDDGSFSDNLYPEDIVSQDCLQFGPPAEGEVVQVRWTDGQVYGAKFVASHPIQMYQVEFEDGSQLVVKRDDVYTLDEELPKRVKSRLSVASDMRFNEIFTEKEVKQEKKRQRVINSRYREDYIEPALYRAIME
HP1b binding inh = HP1-beta chromodomain-methylated histone interaction inhibition | AlphaScreen HP1-beta / biotin-H3K9me3 peptide binding | AID 540317 | 0.56% of 390,000 active | P83916 | Potency, µM (series often up to 114 µM), hits mostly inhibitors; further: nearly all actives have a fitted effect of over 70% in size
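HP1-beta protein (50 nM final) preincubated 30 min at room temperature with biotinylated H3(1-18)K9me3 peptide (50 nM) in PBS pH 7.4, 0.01% Tween-20, then compound added for 30 min. AlphaScreen streptavidin donor/nickel chelate acceptor beads (10 ug/mL final), 30 min dark, luminescence read.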
A number is an active result; - = inactive; ? = inconclusive; . = not tested or not shown; ! = not confirmed by another sample; [ ] = another dose, or the depositor's remark. The call rests on the fitted dose curve; in most records, active means well fitted curve in the direction sought with a large enough effect; inconclusive means small, poorly fitted or top-dose-only effect, or another doubt; inactive means no such curve, though single readings can be large; an effect the other way counts as inactive or inconclusive.

SMILES	Sfp inh	BAZ2B inh	G9a inh	JMJD2A Tudor inh	HP1b binding inh
COc1cc2c(cc1OC)C(c1ccc(-c3ccccc3Cl)o1)=NCC2	-	28µM	7.1µM	?	?
CC1=C(C(=O)Nc2cccnc2)C(c2ccccc2)n2nc(SCc3ccccc3Cl)nc2N1 (stereo not drawn)	.	-	-	-	-
Nc1ncn(C2O[C@H](CO)[C@@H](O)[C@H]2O)c(=O)n1 (stereo partly drawn)	.	-	-	.	.
COc1ccc(-c2nc(NC3=NCCCCC3)sc2C)cc1	-	?	?	-	-
CNc1ccc(Cl)nn1	-	-	-[12.7 µM]	-	-
O=C(COc1ccc(F)cc1)NN1C(=O)CSC1=S	-	-	?	-	-
CN(C)c1ccc(C(C(=O)NCc2ccccc2)N(Cc2cccnc2)C(=O)c2snc(C(N)=O)c2N)cc1 (stereo not drawn)	-	?	50.1µM	?	-
CC12CCC(c3n[nH]c(=S)nc31)C2(C)C (stereo not drawn)	?	-	8.9µM	20µM	-
CCCC(=O)Nc1ccc2nc(SCC(=O)N3CCOCC3)sc2c1	.	-	-	-	-
CCc1ccc(-n2c(CCC(=O)O)ccc2-c2cccs2)cc1	.	?	10µM	?	?
Cc1ccccc1NC(=O)C(=Cc1ccc(C(=O)O)cc1)C(=O)Nc1ccccc1C	-	-	?	-	-
COCCCn1c(SCC(=O)NNC(=O)c2cccc(O)c2)nnc1-c1ccncc1	-	-	-	-	-
COc1ccc(CNC(=O)c2cnc3n(c2=O)CCS3)cc1	-	-	45µM	-	-
COc1ccccc1CNS(=O)(=O)c1ccc(-c2cnc(C3CC3)o2)cc1	-	89.1µM!	-	-	-
COc1cc2ncnc(NCc3ccc(Cl)cc3)c2cc1OC	-	-	?	-	-
Cc1ccc(C)c(OCCCC(=O)Nc2ccc(N3CCOCC3)cc2)c1	-	?	39.8µM	.	.
COc1cccc(-c2nnc(SCC(N)=O)n2-c2ccc(Cl)cc2)c1	-	-	28µM	-	-
CC(Sc1nn(-c2ccc(F)cc2)c(=S)s1)C(=O)c1c(N)n(C)c(=O)n(C)c1=O (stereo not drawn)	.	-	50µM	-	-
O=C(NNC(=O)c1cccc(S(=O)(=O)N2CCN(c3ccccc3)CC2)c1)c1ccc(Cl)cc1	-	-	-	-	-
O=C(CSc1nnc(-c2cccnc2)n1-c1ccccc1)N1CCN(c2ccc(F)cc2)CC1	-	-	?	-	-
O=C(CN1C(=O)COc2ccc(S(=O)(=O)N3CCCCCC3)cc21)N1CCN(c2cccc(Cl)c2)CC1	.	-	-	-	-
c1ccc2oc(SCc3nc4ccccc4s3)nc2c1	-	-	-	-	-
Cc1ccc(C(c2nnnn2C2CCCC2)N2c3ccccc3CC2C)cc1 (stereo not drawn)	-	-	71µM	-	-
CCCCN(CCCC)C(=O)c1cc(Cl)ccc1[N+](=O)[O-]	-	-	-	-	-
Cc1ccc(C(=O)N2CCCCCC2)cc1S(=O)(=O)Nc1ccccc1	-	-	.	-	-
SMILES	Sfp inh	BAZ2B inh	G9a inh	JMJD2A Tudor inh	HP1b binding inh
CC(=O)c1c(C)nn(CC(=O)NC2CCCN(Cc3ccc(CC(C)C)cc3)C2)c1C (stereo not drawn)	-	-	-[0.501 µM]	-	-
CCCCN1Cc2c(nc3cc(-c4ccco4)[nH]n3c2=O)C1=O	10µM	?	?	-	-
O=c1[nH]nc(CNc2ccc(O)cc2)c2ccccc12	?	?	11.2µM	-	-
CCOC(=O)c1cc(-c2ccc(OC)c(S(=O)(=O)NCc3ccccc3Cl)c2)on1	.	-	-	-	-
O=C(CNc1ccccc1)NNC1=NCCC1	?	?	10µM	-	-
CCN1C(=O)C(=O)c2cc(C)ccc21	.	.	.	-	-
CC1CN(Cc2nc3c(c(=O)n(C)c(=O)n3C)n2CCN2CCOCC2)CC(C)O1 (stereo not drawn)	-	-	?	-	-
Oc1ccc(/C=N/Nc2ccccc2)cc1	-	-	25µM	22µM	?
CNC(=S)NNC(=O)CCn1nc(C)c(Br)c1C	-	-	-	-	-
O=C(CCN1CCN(c2ccc(Cl)cc2)CC1)Nc1nccs1	-	-	-	-	-
COc1cc(C(=O)N/N=C/c2ccc(OC)c(CN3CCN(c4ccc(F)cc4)CC3)c2)ccc1O	-	-	?	44.7µM	-
O/C(=C\c1nc2ccccc2nc1/C=C(\O)c1ccccc1)c1ccccc1	40µM	4.5µM	?	?	-
O=C(CS(=O)(=O)c1ccccc1)Nc1nnc(C(F)(F)F)s1	-	-	?	-	-
Cc1ccc(-c2csc3nc(SCC(=O)Nc4ccc(Cl)c(C(=O)O)c4)[nH]c(=O)c23)cc1	-	?	28.2µM	-	-
O=[N+]([O-])C(=C1Nc2ccccc2N1)/C(Cl)=C(/Cl)Br	-	?	7.94µM	17.8µM	?
COc1cccc(/C=C2\SC(=S)N(CCCC(=O)N3CCCCC3CCO)C2=O)c1 (stereo not drawn)	-	25µM	?	20µM	-
COc1ccc(N2CCN(C(=O)[C@H](C)N3C(=O)C4CC=CCC4C3=O)CC2)cc1 (stereo partly drawn)	.	.	.	-	-
COc1cccc2oc3cc(C#Cc4ccccn4)ccc3c(=O)c12	39.8µM	39.8µM	.	22.4µM	-
COc1cc(C(=S)N2CCOCC2)cc(OC)c1OC	50µM!	-	40µM	-	-
Cc1cc(C)cc(OCC(=O)OCC(=O)N(CC(C)C)c2c(N)n(Cc3ccccc3)c(=O)[nH]c2=O)c1	.	-	50µM	-	-
COc1ccc2[nH]c3c(c2c1)CCNC3c1ccc([N+](=O)[O-])o1 (stereo not drawn)	50.1µM	?	31.6µM	50.1µM	-
O=C(CSc1nc2scc(-c3ccccc3)c2c(=O)[nH]1)N1CCCCC1	-	-	50.1µM	-	-
CC(C)N(c1ccccc1)c1ccc(NC(=S)NCCN(C)C)cc1	-	-	45µM	-	-
CCOc1ccccc1NC(=O)C(OC(=O)C1CC1)c1ccccc1 (stereo not drawn)	-	-	-	-	-
COc1ccc(CN(C)Cc2nc(Cc3cccc(F)c3)no2)c2cccnc12	-	-	.	-	-
SMILES	Sfp inh	BAZ2B inh	G9a inh	JMJD2A Tudor inh	HP1b binding inh
CN(C)C1=NC[C@H](Cc2ccccc2)N1CCCC1CCCCC1	.	-	-[2.33 µM]	-	-
COc1ccc(Br)cc1C(=O)O	-	-	-	-	-
O=C(Nc1ccccc1N1CCOCC1)c1ccc2c(c1)OCO2	-	-	.	-	-
C=CCc1ccc(OCCCCNC2CCCC2)c(OC)c1	-	56µM	13µM	?	?
O=C(Oc1ccc(N(C(=O)c2ccncc2)S(=O)(=O)c2ccc(Cl)cc2)cc1)c1ccncc1	-	-	50µM	-	-
O=C(CCC1CCCC1)N1CCN(C(=O)COc2ccccc2)CC1	-	-	50µM	-[11.4 µM]	-
CCOC(=O)c1c(NC(=O)c2cc(C)oc2C)sc(C(=O)Nc2ccc(Cl)cc2)c1C	-	-	-	-	-
Cc1sc(NC(=S)Nc2ccc(F)cc2)c(C(N)=O)c1C	20µM	-	28µM	-[11.4 µM]	-
CC#C[C@]1(O)CC[C@H]2[C@@H]3CCC4=CC(=O)CCC4=C3[C@H](c3ccc(N(C)C)cc3)C[C@@]21C	-	.	.	.	.
COc1ccc(Cn2c(C(=O)O)c(CNCCc3cc(OC)ccc3OC)c3ccc(C)cc32)cc1	.	50µM	-	?	-

Bioassay records deposited in PubChem BioAssay by National Center for Advancing Translational Sciences (NCATS).
